PubChem BioAssay AID1117319 (Southern Research Institute, 2015)
Where “and” joins values, the source holds several entries; their conditions need not be identical. Equal values may be shown once. Among all 260,000 compounds or so, about 1,500 (0.58%) were called active. Not shown: some 5% with an inconclusive outcome.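 Rule for the calls: active = inhibition above a set limit at one or more doses, reproduced on every date tested; inconclusive = results disagree between test dates, or hit never tested in dose response; inactive = the rest.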 These entries were drawn from the full list. Results with a measured potency or affinity are listed apart.

Target: Virion infectivity factor (Human immunodeficiency virus type 1 group M subtype B (isolate BH10)) + Virion infectivity factor (Human immunodeficiency virus type 1 group M subtype B (isolate BRU/LAI)) + Virion infectivity factor (Human immunodeficiency virus type 1 group M subtype B (isolate PCV12)) + Virion infectivity factor (Human immunodeficiency virus type 1 group M subtype B (isolate HXB2)) + DNA dC->dU-editing enzyme APOBEC-3G (Homo sapiens) (UniProt P69720+P69721+P69722+P69723+Q9HC16)
Experiment: inhibitors of Vif binding to APOBEC3G peptide, primary screen, biochemical, TR-FRET, GST-Vif 1-94, biotin-A3G peptide, dose response retest (AID 1117319);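 note: Vif residues 1-94 fused to GST binding biotinylated APOBEC3G peptide 110-148; 0% = full assay without inhibitor and 100% = GST in place of GST-Vif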
Conditions: hits give high values

inhibition, inactive:
O=S(=O)(Nc1cccc(-n2cnnn2)c1)c1ccccc1F -7.41%
Oc1c(C=Nc2ccccc2)sc2ccccc12 -6.91%
COc1ccc(N=Cc2sc3ccccc3c2Cl)cc1 0.88%
CCCOc1ccc(NC(N)=O)cc1OCCC 0.61%
C=C1CCN([C@H](C(=O)NCc2ccc(OC)cc2)C(C)C)S(=O)(=O)c2ccccc21 2.28%
CCCn1nnc(NC(=O)c2ccc(-c3cc(Cl)ccc3Cl)o2)n1 3.66%
O=C(NNC(=O)c1ccc(Cl)c(Cl)c1)c1cccnc1 -10.1%
COCc1nnc(NS(=O)(=O)c2ccc(Cl)cc2)s1 -13.7%
Cc1cc[n+](CCC(=O)O)c2ccccc12 27.6%
Nc1ccc(S(=O)C(F)(F)F)cc1 (stereo unspecified) -4.35%
CC[n+]1ccc(C[n+]2ccccc2)c2ccccc21 31.8%
Cc1ccnc2ccc(P(=O)(c3ccccc3)c3ccccc3)cc12 -4.5%
CC(C)CN(C(=O)COC(=O)Cc1c[nH]c2ccccc12)C1CCS(=O)(=O)C1 (stereo unspecified) -1.62%
Cn1cnc([N+](=O)[O-])c1C(=O)Nc1cccc([N+](=O)[O-])c1 -0.16%
CCc1ccc(NC(=O)CSCc2ccc(C(=O)O)cc2)cc1 2.67%
O=C(/C(=C(\[O-])c1ccccc1)[n+]1ccc2ccccc2c1)c1ccc(Cl)cc1 -6.22%
Cc1ccc(C)c(S(=O)(=O)Nc2cc(SCC(=O)O)c(O)c3ccccc23)c1 30.9%
Cc1cc(C)c(S(=O)(=O)Nc2cc(SCC(=O)O)c(O)c3ccccc23)cc1C 29.4%
COC(=O)c1cc2sccc2n1CC(=O)Nc1ccc(OC)c(OC)c1OC -6.58% and -2.62%
Cc1ccc(-c2nnc3n2CCCCC3)cc1 32.1%
C1CCc2nnc(-c3nnc4n3CCCCC4)n2CC1 -7.36%
O=C(Nc1cccc2nsnc12)c1ccc2c(c1)OCO2 -0.24%
COc1cccc(OCC(O)CN2CCN(c3ccc(Cl)cc3)CC2)c1 (stereo unspecified) 2.34%
COc1ccc(O)c(/C=N/c2sc(C)c(C)c2C#N)c1 10.1%
COc1ccc(S(=O)(=O)N2CCOCC2)cc1C(=O)Nc1cc(C)on1 2.2%
Cc1nn(-c2ccccc2)c(Cl)c1C1C(C#N)=C(N)Oc2c1c(C)nn2-c1ccccc1 (stereo unspecified) 2.03%
CCOC(=O)C1=C(C)OC(N)=C(C#N)C1c1c(C)nn(-c2ccc(C)cc2)c1Cl (stereo unspecified) 1.7%
CC(=O)c1cccc(OCc2cc(C(=O)N(C)Cc3nccs3)no2)c1 -3%
CC(C)(C)c1ccc(N2C(=O)CC(C/C=C/c3ccccc3)C2=O)cc1 (stereo unspecified) -5.69%
O=C(COC(=O)c1ccc(NS(=O)(=O)c2cccs2)cc1)NCC1CCCO1 (stereo unspecified) -1.37%
O=C(COC(=O)c1ccc(S(=O)(=O)Nc2ccccc2)cc1)NCc1ccco1 3.75%
CC1CC(=O)Nc2ccccc2N1C(=O)CN1C(=O)C(=O)N(C)C1=O (stereo unspecified) 3.84%
CC(=O)Nc1ccc(/C=N/Nc2nncc3ccccc23)cc1 -1.2%
Cc1cccc(C)c1NC(=O)COC(=O)CN1C(=O)C2CCCCC2C1=O (stereo unspecified) -6.55%
O=C1C2C3CCC(CC3)C2C(=O)N1c1ccccc1 (stereo unspecified) 3.86%
O=C1C2C3C=CC(C3)C2C(=O)N1c1ccccc1 (stereo unspecified) 23.8%
COc1ccc(-c2nc(SC(CC(=O)NCCO)c3cccs3)n[nH]2)cc1 (stereo unspecified) -4.6%
Cc1ccc(-c2nnc(N3CCOCC3)c3ccccc23)cc1S(=O)(=O)N(C)C -45.2%
Cc1nc(NCCc2ccccc2)c2nnn(Cc3ccccc3)c2n1 -8.97%
COc1ccc(CC(=O)NCc2ccccc2F)cc1S(=O)(=O)N1CCOCC1 -8.33%
Cc1ccccc1NC(=O)Cc1nc(COC(=O)COc2cccc(C)c2C)cs1 -1.31%
Cc1ccc(-c2nn[nH]n2)o1 -6.6%
COCCNC(=O)/C(C#N)=C/c1cccc(/C=C(\C#N)C(=O)NCCOC)c1 -1.66%
COCCNC(=O)/C(C#N)=C/c1ccc(OC(=O)c2cccs2)c(OC)c1 12.9%
CCCN1C2CCCC1CC(NC(=O)c1ccccc1Br)C2 (stereo unspecified) -0.94%
COc1cc(C2NC(=O)NC3=C2C(=O)OC3)cc(OC)c1OC (stereo unspecified) -6.88%
Cn1cc(C(=O)Nc2ccc(Cl)cc2)c(C(F)(F)F)n1 -6.34%
CCCN1C(=O)/C(=C/c2ccc(C)s2)NC1=S 1.31%
COc1ccc(NC(=O)CCC(=O)N/N=C/c2ccc([N+](=O)[O-])s2)cc1 23.7%
Cc1ccc(/C=C2/NC(=O)N(Cc3ccc(Br)cc3)C2=O)o1 18.3%
COc1ccc(Sc2ccc(/C=C3\C(=O)NN(c4ccccc4)C3=O)o2)cc1 27.1%
COc1ccc(NCc2ccc([N+](=O)[O-])s2)cc1 -7.61%
CCN1C(=O)/C(=C/c2ccc(C)s2)NC1=S 20.4%
CC(=O)c1sc(NC(=O)c2ccc(F)cc2)nc1-c1ccccc1 -5.82%
C[C@@H](CO)NC(=O)c1ccc2c3n(nc2c1)-c1ccccc1CO3 -3.9%
COc1cccc(CN2CCC(n3nccc3NC(=O)C3CC3)CC2)c1 3.21%
CCCN1CCN(CC(O)COC(c2ccc(OC)cc2)c2ccc(OC)cc2)CC1 (stereo unspecified) 3.65%
Cc1cccc(NC(=O)c2sc3nc(-c4ccc(F)cc4)cn3c2C)n1 -26.2%
O=C(NC(=S)Nc1ccccc1N1CCCC1)c1cccc(F)c1 5.9%
COc1cc(/C=N/Nc2nc(=O)[nH]nc2C)cc([N+](=O)[O-])c1O 5.18%
O=C(NC1CCCCC1)c1ccccc1NC(=O)C1CC(=O)N(c2ccc(Cl)cc2)C1 (stereo unspecified) 31.5%
